A selection: hits, their analogues and other compounds. The true share with any hit is near 6.8%.
C diff growth = C. difficile growth inhibition | Clostridium difficile clinical isolate growth, OD600, 24 h; hits give low values | growth activity, negative = inhibition, % at 16 µg/mL (by protocol) | actives 0.25% (n = 86,000) | AID 1259249;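 active = mean growth activity at or below -80% and every replicate also at or below -80%; inconclusive = mean at or below -80% but some replicate above -80%; inactive = mean growth activity above -80%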;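 also: 0% = DMSO wells and -100% = levofloxacin 16 µg/mL wells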
Pf Dd2 inh = P. falciparum Dd2 growth inhibition | SYBR Green, 72 h; hits give low values | activity change, % at 10 µM | actives 2.3% (n = 94,000) | AID 1159554; in the data active = activity change below about -80%; inconclusive = no clear call, values can overlap the other calls
T cruzi growth-1 = inhibitors of T. cruzi proliferation | T. cruzi beta-gal in NIH3T3, GalScreen luminescence, 90 h | actives 5.9% (n = 77,000) | inhibition, % at 8.34 µM;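 active = mean inhibition above about 93%, with at least 55% of replicates each passing it, limit read from the data, passing the limit was not always enough; inconclusive = only one of those two conditions holds; inactive = neither condition holds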
T cruzi growth-2 = blocks T. cruzi growth in NIH3T3 host cells | shares compounds with T cruzi growth-1 | T. cruzi beta-gal in NIH3T3, GalScreen luminescence, 90 h | inhibition, % at 8.35 µM | actives 72% (n = 5,600);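 active = mean replicate inhibition above about 95% and at least 55% of replicates individually reaching it, limit read from the data; inconclusive = only one of the two criteria is met; inactive = neither criterion is met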
T cruzi growth-3 = Trypanosoma cruzi proliferation inhibition | shares compounds with T cruzi growth-1 | T. cruzi beta-gal in NIH3T3, GalScreen luminescence, 90 h | inhibition, % at 2.09 µM | actives 21% (n = 5,600);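 active = mean inhibition above about 95%, with at least 55% of replicates also reaching it, limit read from the data; inconclusive = meets just one of the two conditions; inactive = meets neither condition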;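 also: plate controls were neutral control median for no effect and positive control median for full effect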
3T3 cytotox = kills mouse NIH/3T3 fibroblasts; shares compounds with T cruzi growth-1; cytotoxicity (signal decrease), % at 8.35 µM; NIH/3T3 viability, CellTiter-Glo ATP luminescence, 90 h; actives 14% (n = 5,600);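 active = mean signal decrease across replicates above about 35% based on untreated-well scatter, with enough replicates individually passing, limit read from the data; inconclusive = no rule stated though some were filed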;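 also: 0% = median of neutral control wells and 100% = median of positive control wells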
3T3 cytotox 2 = NIH/3T3 (mouse) viability loss. shares compounds with T cruzi growth-1. NIH/3T3 viability, CellTiter-Glo ATP luminescence, 90 h. inhibition, % at 24.9 µM. actives 56% (n = 5,600);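 active = mean loss of cell viability signal at or above a set limit, and enough replicates individually reaching it; inconclusive = meets only the mean limit or only the replicate share; inactive = meets neither condition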;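 also: 0% = median of neutral control wells and 100% = median of positive control wells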
An asterisk follows results filed as active; ? = inconclusive; / = not tested or not shown.

SMILES	C diff growth	Pf Dd2 inh	T cruzi growth-1	T cruzi growth-2	T cruzi growth-3	3T3 cytotox	3T3 cytotox 2
COc1ccccc1S(=O)(=O)N1CC[C@@H]2[C@H]1c1cc(-c3ccccc3F)ccc1N[C@@H]2CO	-1	21	102*	97*	86	26	8
C[C@@H]1CN([C@H](C)CO)S(=O)(=O)c2ccc(/C=C/c3ccccc3)cc2O[C@@H]1CN(C)C(=O)c1ccncc1	-14	8	13	/	/	/	/
NCC[C@H]1CC[C@H](NC(=O)Nc2ccc(F)cc2)[C@@H](CO)O1	-3	11	-58	/	/	/	/
C[C@@H]1CN([C@@H](C)CO)C(=O)c2cccc(NC(=O)C3CCCCC3)c2O[C@H]1CN(C)Cc1ccc(Oc2ccccc2)cc1	/	-67	104	/	/	/	/
O=C(NC1CCCC1)N1CCCCN2[C@H](CO)[C@H](c3ccc(/C=C/c4ccccc4)cc3)[C@H]2C1	56	-36	110*	100*	117*	24	104*
O=C(C1CCC1)N1CC[C@H]2[C@H](CO)Nc3ccc(C4=CCCCC4)cc3[C@H]21	-4	-36	/	/	/	/	/
CO[C@@H]1CN(C)C(=O)c2cc(NC(=O)Nc3ccccc3Cl)ccc2OC[C@@H](C)N(C)C[C@H]1C	-2	-16	-81	/	/	/	/
Cc1ccc(S(=O)(=O)N(C)C[C@@H]2OCCCC[C@H](C)Oc3ccc(NS(=O)(=O)c4cn(C)cn4)cc3C(=O)N([C@H](C)CO)C[C@H]2C)cc1	3	-21	35	/	/	/	/
CC(C)CC#Cc1ccc2c(c1)O[C@H](CN(C)Cc1ccc(F)cc1)[C@@H](C)CN([C@H](C)CO)S2(=O)=O	9	-45	49	/	/	/	/
CNC[C@H]1Oc2ncc(C#CCC3CCCC3)cc2C(=O)N([C@H](C)CO)C[C@H]1C	6	-45	?	108*	92	11	106*
C[C@@H]1CN([C@H](C)CO)C(=O)c2c(c3ccccc3n2C)-c2ccccc2CO[C@@H]1CN(C)C(=O)Nc1cccc(F)c1	/	-53	30	/	/	/	/
C[C@H](CO)N1C[C@H](C)[C@H](CN(C)S(=O)(=O)c2ccccc2F)Oc2ncc(/C=C/c3ccccc3)cc2C1=O	-4	-26	44	/	/	/	/
C[C@H]1CCCCO[C@@H](CN(C)C)[C@@H](C)CN([C@@H](C)CO)C(=O)c2cc(NC(=O)Cc3ccccc3)ccc2O1	1	-10	65	/	/	/	/
C[C@@H]1CCCCO[C@@H](CN(C)Cc2ccccc2)[C@@H](C)CN([C@H](C)CO)C(=O)c2cc(NC(=O)Nc3ccc(F)cc3)ccc2O1	6	28	101*	107*	56	12	14
C[C@H](CO)N1C[C@H](C)[C@H](CN(C)Cc2ccccc2)Oc2ccc(NC(=O)CCCCCC(=O)Nc3ccccc3N)cc2CC1=O	-5	-50	45	/	/	/	/
C[C@@H]1CN([C@@H](C)CO)C(=O)c2cc(NC(=O)CCC(F)(F)F)ccc2O[C@@H](C)CCCCO[C@H]1CN(C)C(=O)CCCN(C)C	-3	32	41	/	/	/	/
COc1ccc(NC(=O)Nc2ccc3c(c2)C(=O)N([C@@H](C)CO)C[C@H](C)[C@H](CN(C)Cc2ccc4c(c2)OCO4)OCCCC[C@@H](C)O3)cc1	13	-67	103*	103*	54	0	8
O=C(C[C@@H]1C[C@@H]2c3cc(NC(=O)c4ccc5c(c4)OCO5)ccc3O[C@@H]2[C@H](CO)O1)NCc1ccc(Oc2ccccc2)cc1	-20	-39	-11	/	/	/	/
C[C@H](CO)N1C[C@H](C)[C@@H](CN(C)Cc2ccccc2)Oc2cc(C#CC3CC3)ccc2S1(=O)=O	2	-16	128*	97*	93	-5	105*
C/C=C/c1ccc([C@H]2[C@H](CO)N3CCCCN(S(=O)(=O)c4ccc(OC)cc4)C[C@@H]23)cc1	31	6	100*	108*	90	30	102*
Cc1ccc(S(=O)(=O)N(C)C[C@H]2OCCCC[C@@H](C)Oc3ccc(NC(=O)NC(C)C)cc3C(=O)N([C@H](C)CO)C[C@H]2C)cc1	5	-60	19	/	/	/	/
C[C@@H]1CN([C@H](C)CO)C(=O)c2cccc(NS(=O)(=O)c3cn(C)cn3)c2O[C@H]1CN(C)C	2	6	19	/	/	/	/
C[C@@H]1CN([C@@H](C)CO)C(=O)c2cccc(NC(=O)c3nc4ccccc4s3)c2O[C@H]1CN(C)Cc1ccc(C(=O)O)cc1	-2	-37	10	/	/	/	/
Cc1cccc(S(=O)(=O)N2CCCCN3[C@@H](CO)[C@H](c4ccc(C#C[C@@H](C)O)cc4)[C@@H]3C2)c1	15	-25	82	/	/	/	/
C[C@H](CO)N1C[C@H](C)[C@H](CN(C)C(=O)Nc2ccccc2)Oc2ccc(NC(=O)Nc3ccc4c(c3)OCO4)cc2C1=O	-8	9	15	/	/	/	/
SMILES	C diff growth	Pf Dd2 inh	T cruzi growth-1	T cruzi growth-2	T cruzi growth-3	3T3 cytotox	3T3 cytotox 2
C[C@H](NC(=O)C[C@@H]1C[C@H]2c3cc(NC(=O)CN(C)C)ccc3O[C@H]2[C@H](CO)O1)c1ccccc1	1	2	3	/	/	/	/
C[C@H](CO)N1C[C@H](C)[C@H](CN(C)Cc2ccc3c(c2)OCO3)Oc2c(NS(=O)(=O)c3cn(C)cn3)cccc2C1=O	1	27	-39	/	/	/	/
C[C@@H]1CCCCO[C@H](CN(C)C(=O)Nc2ccc(C(F)(F)F)cc2)[C@H](C)CN([C@H](C)CO)C(=O)c2cc(NC(=O)c3ccccc3)ccc2O1	13	-53	102*	110*	106*	-3	-11
CC(=O)N1CCCCN2[C@H](CO)[C@@H](c3ccc(-c4ccc(C)cc4)cc3)[C@@H]2C1	2	32	102*	74	18	41*	28*
C[C@@H]1CN([C@H](C)CO)C(=O)Cc2cc(NC(=O)Cc3ccccc3)ccc2O[C@H]1CN(C)Cc1ccc(C(=O)Nc2ccccc2N)cc1	11	-5	/	/	/	/	/
Cc1ccc(S(=O)(=O)Nc2ccc3c(c2)CC(=O)N([C@H](C)CO)C[C@@H](C)[C@@H](CN(C)S(=O)(=O)c2ccc(Cl)cc2)O3)cc1	24	-38	80	/	/	/	/
CS(=O)(=O)N1[C@@H](C#N)[C@H](c2ccc(C#CC3CCCC3)cc2)[C@@H]1CO	-6	17	?	80	16	-11	-1
CN(C)C(=O)c1cccc(-c2ccc3c(c2)[C@@H]2[C@@H](CCN2C(=O)c2ccc4c(c2)OCO4)[C@@H](CO)N3)c1	4	-1	30	/	/	/	/
Cc1ccc(S(=O)(=O)N(C)C[C@H]2OCCCC[C@@H](C)Oc3ccc(NC(=O)C4CCCCC4)cc3C(=O)N([C@H](C)CO)C[C@@H]2C)cc1	-1	-55	0	/	/	/	/

High-throughput results deposited in PubChem BioAssay by Broad Institute.
